According to PubChem BioAssay (NCATS):
Results filed as inconclusive are left out. Entries that show only a call come without a potency. Active and inactive are the calls of the source. Calls follow the shape of the dose curve; as a rule, active = well fitted cell-killing curve with a large enough effect; inconclusive = small, poorly fitted or top-dose-only effect; inactive = flat fitted curve, though single readings scatter.

Assay: KB-3-1 Cancer Cell Toxicity qHTS against the NCATS CANVASS Library (AID 1347366); also: nearly all actives have a fitted effect of over 75% in size
Details: KB-3-1 viability, CellTiter-Glo luminescence, 72 h; series mostly up to 46.1 µM
From the text: Natural products and their derivatives continue to be wellsprings of nascent therapeutic potential. However, many laboratories have limited resources for biological evaluation, leaving their previously isolated or synthesized compounds largely or completely untested. To address this issue, the Canvass library of natural products was assembled (https://tripod.nih.gov/canvass), in collaboration with academic and industry researchers, for quantitative high-throughput screening (qHTS) across a diverse set of cell-based and biochemical assays. The pure (>85% purity by liquid chromatography/mass spectrometry [LC/MS]) Canvass library of 346 natural products were submitted by 45 academic laboratories and companies around the world. We collected pure natural products to circumvent deconvolution and structure elucidation due to time and resource limitations. The library was formatted into 1536-well plates and evaluated in 50 qHTS (in an 11-pnt concentration series) bioassays with broad scope of disease-relevant mechanisms. The resulting data set from 50 different assays was then systematically analyzed to identify overall trends and specific natural products with interesting biological activities. Reported herein are the results of each individual qHTS and their corresponding assay protocol. […] National Center for Advancing Translational Sciences (NCATS), Rockville, MD National Institute of Health (NIH), Bethesda, Maryland
Cancer Cell Toxicity qHTS protocol 1. In a 1536 well, tissue culture treated white solid bottom plates (Corning 7494), 5 uL of KB-3-1 cell solution (final concentration of 500 cells / well) was dispensed using the Multidrop Combi dispenser (Thermo Fisher Scientific) into columns 3-48, rows 1-32. DMEM + 10% FBS + 100 U/mL penicillin / 100ug/mL streptomycin media solution was dispensed into column 1-2, row 1-32 also using the Multidrop Combi dispenser. 2. Control and Compounds were pin transferred (~23nL volume) to the assay plates via Wako Pin-tool (Wako Automation, Richmond VA) equipped with a 1536 pin head. The compounds were transferred to columns 5-48 resulting in a final concentration ranging from 0.17 nM to 103 uM. Dose response titration of Bortezomib was pin transferred into column 3, rows 1-32 (2mM; 1:2 dilution; 16 points; n = 2) resulting to a final concentration range of 0.3nM - 9.2uM. 3. The assay plates were further incubated in the at 37C, 5% CO2, 95% Rh for 72 hr. 4. After incubation, 2.5uL of CellTiter-Glo reagent (Promega) was added to the assay plates (column 1-48, rows 1-32) using the Multidrop Combi dispenser. 5. The assay plates were incubated at room temperature for 10 minutes. 6. Luminescence signal was acquired via the ViewLux plate reader (PerkinElmer) using a clear emission filter, 1 sec exposure, and 1x binning settings.
Potency is read from the fitted curve at half-maximal effect.

Row | SMILES | Potency
1 | CCN1C[C@]2(C)CC[C@H](O)[C@]34C1C(C[C@H]23)[C@@]12CC[C@H](CC14)[C@](O)(COC(=O)c1ccc(OC)c(OC)c1)[C@H]2O (stereo partly specified) | inactive
2 | C=C1[C@@H](C)[C@H]2[C@H](Cc3ccccc3)NC(=O)[C@]23OC(=O)/C=C/[C@H](O)CCC[C@@H](C)C/C=C/[C@H]3[C@@H]1O | 4.69 µM (active)
3 | CO[C@@H](/C=C/CC/C=C/C(=O)O)[C@@H](O)[C@H](C)/C=C(\C)[C@@H](O)[C@H](C)C(=O)CCCC1CC(=O)NC(=O)C1 | inactive
4 | CCC(=O)CCCCC[C@@H]1NC(=O)[C@H]2CCCCN2C(=O)[C@H]([C@@H](C)CC)NC(=O)[C@H](Cc2cn(OC)c3ccccc23)NC1=O | 1.18 µM (active)
5 | CCC[C@H]1CC[C@H]2[C@H](C)CCC[C@H]2N1 | inactive
6 | CC(=O)N[C@H]1CCN2CCC[C@H]12 | inactive
7 | CC=C1CN(C=O)[C@H]2C[C@@H]1[C@@H](C(=O)OC)[C@@]13CCOC21Nc1ccccc13 (stereo partly specified) | inactive
8 | CO[C@H](c1ccccc1)[C@H]1NC(=O)C(C)NC(=O)C(C[C@@H](C)CO)N(C)C(=O)[C@@H](C(O)c2cn(C(C)(C)C3CO3)c3ccccc23)NC(=O)C(C(C)C=C(C)C)NC(=O)C(CC(C)C)N(C)C(=O)C(C(C)C)NC1=O (stereo partly specified) | inactive
9 | C[C@@H]1CC[C@@H](c2ccoc2)N2C[C@@]3(CC[C@@H]12)CS[C@@]1(CC[C@H]2[C@H](C)CC[C@@H](c4ccoc4)N2[C@@H]1O)C3 | 8.33 µM (active)
10 | CNCCc1c[nH]c2ccccc12 | inactive
11 | COc1ccc2c(c1)[nH]c1c(C)nccc12 | 42.9 µM (active)
12 | c1ccc2c3c([nH]c2c1)CNCC3 | inactive
13 | CC1=CC(=O)C2=C(C)C[C@H](O)[C@@H]3[C@H](OC(=O)[C@@H]3C)[C@@H]12 | inactive
14 | C[C@]12CC(O)C3[C@@H](CCC4C[C@@H](O)CC[C@@]43CO)[C@@]1(O)CCC2C1=CC(=O)OC1 (stereo partly specified) | inactive
15 | CC[C@@H]1CN2CC[C@@]3(O)C(=Nc4cccc(OC)c43)[C@@H]2C[C@@H]1/C(=C\OC)C(=O)OC | inactive
16 | CC1=CC2CC[C@@H]3[C@@H](C)C[C@H](C)[C@@H](C1)N23 (stereo partly specified) | inactive

Row | SMILES | Potency
17 | CCCCC[C@@H]1OC(=O)[C@@H](C)N(C)C(=O)[C@H](CCCCC)OC(=O)C(C)N(C)C(=O)[C@H](CCCCC)OC(=O)[C@@H](C)N(C)C(=O)[C@H](CCCCC)OC(=O)C(C)N(C)C1=O (stereo partly specified) | 9.35 µM (active)
18 | COc1ccc2c3c([nH]c2c1)C(C)=NCC3 | inactive
19 | CO[C@@H](/C=C/CC/C=C/C(=O)O)[C@@H](O)[C@H](C)[C@@H](O)/C(C)=C/[C@H](C)C(=O)CCCC1CC(=O)NC(=O)C1 | inactive
20 | COC(=O)C1=C2Nc3ccccc3[C@@]23CCN2CC(C(C)=O)C1C[C@H]23 (stereo partly specified) | inactive
21 | CNCCc1ccc(O)cc1 | inactive
22 | CNCCc1ccccc1 | inactive
23 | C/C=C1/CN2CC[C@]34C(=Nc5ccccc53)[C@@H]2C[C@@H]1[C@H]4C(=O)OC | inactive
24 | CCN1C[C@]2(C)CC[C@@H](O)[C@]34C1[C@H](C[C@H]23)C12CCC(CC14)[C@](O)(CO)[C@H]2O (stereo partly specified) | inactive
25 | COc1ccc(C23Oc4cc(OC)cc(OC)c4[C@](O)([C@H](c4ccccc4)C2C(=O)NCCCCNC(=O)c2ccccc2)[C@@H]3O)cc1 (stereo partly specified) | inactive
26 | O=C(c1ccccc1O)c1[nH]c(Cl)c(Cl)c1-n1c(C(=O)c2ccccc2O)cc(Cl)c1Cl | 2.35 µM (active)
27 | NCCc1ccccc1 | inactive
28 | CCCC[C@@H]1CC[C@H]2CCCC(CCC)N12 (stereo partly specified) | inactive
29 | CC[N@@+]1([O-])C[C@]2(C)CC[C@@H](O)[C@@]34C5C[C@H]6CC[C@@]5(C(C[C@H]23)C41)[C@H](O)[C@@]6(O)CO (stereo partly specified) | inactive
30 | CN1C(=O)[C@]23CC4C(C)(C)[C@@]5(C[C@@]41CN2CC[C@@]3(C)O)C(=O)Nc1c5ccc2c1OC=CC(C)(C)O2 (stereo partly specified) | inactive
31 | CN(C)Cc1c[nH]c2ccccc12 | inactive
